Experimental findings from PubChem BioAssay AID1942 (Johns Hopkins Ion Channel Center, 2009) are described below.

Out of some 2,400 compounds screened, about 580 (24%) were called active. Not all results are given here. Values without a mark were called inactive.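 The calls were made as follows: active = activity change at or above the mean plus 3 SD of buffer wells without dofetilide, per plate; inactive = the rest.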

This assay deals with Potassium voltage-gated channel subfamily KQT member 2 (Rattus norvegicus) (UniProt O88943). As to the kind of experiment: rat KCNQ2 channel activation by compounds alone, confirmation, counter-screen for hERG block protector project, cell-based, CHO, FluxOR thallium flux (AID 1942).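 Also: normalized value minus buffer-control mean plus three SD of buffer wells.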 The note with it: CHO-KCNQ2 cells, FluxOR thallium flux fluorescence; at 10 µM; hits give high values. In general terms: Counterscreens check selectivity or assay interference.
Potassium voltage-gated channel subfamily KQT member 2 (Rattus norvegicus), sequence (O88943 whole entry, looked up): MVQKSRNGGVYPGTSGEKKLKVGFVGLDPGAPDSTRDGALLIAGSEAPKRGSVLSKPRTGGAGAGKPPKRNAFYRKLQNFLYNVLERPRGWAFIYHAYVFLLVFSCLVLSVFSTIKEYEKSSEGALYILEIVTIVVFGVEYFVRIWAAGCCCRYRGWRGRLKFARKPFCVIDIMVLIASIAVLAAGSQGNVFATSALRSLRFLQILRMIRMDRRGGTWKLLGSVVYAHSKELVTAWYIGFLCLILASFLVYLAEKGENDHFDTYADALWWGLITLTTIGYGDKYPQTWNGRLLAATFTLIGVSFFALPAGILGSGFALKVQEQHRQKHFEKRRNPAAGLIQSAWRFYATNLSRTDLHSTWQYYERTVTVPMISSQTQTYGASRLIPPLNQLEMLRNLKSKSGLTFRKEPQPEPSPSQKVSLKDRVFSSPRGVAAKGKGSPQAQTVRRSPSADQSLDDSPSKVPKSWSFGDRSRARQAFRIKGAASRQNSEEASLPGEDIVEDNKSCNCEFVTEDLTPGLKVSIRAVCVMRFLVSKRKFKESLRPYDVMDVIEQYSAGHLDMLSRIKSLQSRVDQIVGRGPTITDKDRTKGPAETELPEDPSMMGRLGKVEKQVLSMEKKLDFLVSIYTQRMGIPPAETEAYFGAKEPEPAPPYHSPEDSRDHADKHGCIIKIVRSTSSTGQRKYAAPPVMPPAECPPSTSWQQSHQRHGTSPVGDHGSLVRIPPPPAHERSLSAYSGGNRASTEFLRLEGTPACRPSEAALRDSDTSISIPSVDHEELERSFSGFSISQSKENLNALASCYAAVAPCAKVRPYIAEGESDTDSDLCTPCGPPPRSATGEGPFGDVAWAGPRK
For the compound `C=CCNC(=S)Nc1sc2c(c1C(=O)OCC)CC(C(C)C)OC2` (stereo not given), the activity change, less the hit threshold is 16.9% (active).
In the case of `CCn1c(=O)c(-[n+]2ccccc2)c(O)c2ccccc21` it was -27.1%; in that of `C/C(=N\NC(=O)c1cc2ccccc2cc1O)c1ccccn1`, -9.4%.
For the compound `Cc1nc2cc3sc(C)nc3cc2s1`, the activity change, less the hit threshold is -9.2%.
The result for `C=C(C)CNC(=S)NN=C1c2ccccc2-c2ccccc21` reads -7.1%.
The result for `O=c1c2cc(Cl)ccc2nc(-c2ccc([N+](=O)[O-])cc2)n1O` reads 31.4% (active); that for `Cc1ccc(C(C)NC(=O)c2ccc3c(c2)OCO3)cc1C` (stereo not given), 27.1% (active); that for `COc1ccc2nc(N=Nc3c(O)ccc4ccccc34)sc2c1`, -4.3%.
In the case of `Cc1ccccc1Cn1c(O)c(N=NC(=S)Nc2ccccc2F)c2ccccc21` it was -20.7%; in that of `O=C(CSCc1cnn(-c2ccccc2)c1-n1cccc1)NCc1cccnc1`, -9%; in that of `CCOc1ccc(OCC(=O)OCC(=O)N2CCN(C(=O)c3ccco3)CC2)cc1`, -10.5%.
For `Cn1nnnc1SCC(=O)NC1CCCc2ccccc21` (stereo not given), the activity change, less the hit threshold is -30.8%.
In the case of `O=C(N/N=C/c1cc(Cl)ccc1O)c1ccccc1Br` it was 6.8% (active); in that of `COc1ccc(NC(=O)CSCC(=O)Oc2c(OC)cccc2OC)cc1`, -22.1%; in that of `Cc1ccc(Cn2c(=S)[nH]c3ccccc3c2=O)cc1`, -6.4%.
Regarding `COc1ccc(CCNC(=O)Cn2c(=O)n(-c3ccc(F)cc3)c(=O)c3sccc32)cc1OC`, the activity change, less the hit threshold was -19.4%.
Consider `O=C(CN1C(=O)COc2ccccc21)NCCCN1CCOCC1`, for which the activity change, less the hit threshold is -8.4%.
In the case of `O=C(O)CCSc1ncnc2sc(-c3ccccc3)cc12` it was 22.1% (active).
The result for `O=C(NC(=S)N1CCN(c2ccc(F)cc2)CC1)c1cccs1` reads 25.4% (active); that for `CCOC(=O)N1CCN(C(=O)COC(=O)c2cc(Cl)c(O)c(Cl)c2)CC1`, -13.4%.
In the case of `Cc1ccc(/C=C/C(=O)c2ccccc(=O)c2O)cc1C` it was 28.9% (active); in that of `Cc1cc(C)c(S(=O)(=O)NCc2ccccn2)c(C)c1`, -18.8%; in that of `c1ccc2oc(-c3nn4c(Cn5cnc6ccccc65)nnc4s3)cc2c1`, -19.1%.
Regarding `CCc1c(C)sc(NC(=O)CN2CCN(C(=O)c3ccco3)CC2)c1C(=O)OC`, the activity change, less the hit threshold was 16.7% (active).
For `COc1ccc(NC(=O)C(=O)NNC(=O)c2ccc(Cl)cc2Cl)cc1`, the activity change, less the hit threshold is -7.7%.
In the case of `CCOc1ccc(S(=O)(=O)N2CCN(Cc3ccc4c(c3)OCO4)CC2)cc1C` it was -28.7%; in that of `O=C(NNC(=O)C12CC3CC(CC(O)(C3)C1)C2)c1ccccc1O`, -1.7%; in that of `CCOc1cc(N2CCOCC2)c(OCC)cc1NC(=O)Cn1nc(C)c([N+](=O)[O-])c1C`, -16.6%.
The result for `Cc1ccc(/C=N/NC(=O)c2cc(-c3ccncc3)nc3ccccc23)o1` reads -26.9%; that for `O=c1c2ccc(Cl)cc2nc(-c2cccc(C(F)(F)F)c2)n1O`, 118% (active).
The result for `C/C(Cl)=C\Cn1c(O)c(N=NC(N)=S)c2cc(Br)ccc21` reads 16.1% (active); that for `Cc1nn(-c2ccc(Cl)cc2)c2sc(C(=O)c3c(N)n(C)c(=O)n(C)c3=O)cc12`, -14.1%; that for `Cc1ccc([N+](=O)[O-])c2c1C(N1CC(C)OC(C)C1)C(C)(C)O2` (stereo not given), -14.4%.
Regarding `Cc1cc(C(=O)CCC(=O)NC(C)c2ccc(S(N)(=O)=O)cc2)c(C)s1` (stereo not given), the activity change, less the hit threshold is -10%.
Regarding `CCOC(=O)Cc1nc2ccccc2o1`, the activity change, less the hit threshold was -2.9%.
The result for `COc1ccc(C(=O)CNc2ccccc2C#N)cc1` reads -15%.
In the case of `O=C(NC(=S)Nc1nc(-c2ccccc2)cs1)c1cncc(Br)c1` it was -12.3%; in that of `CCCN(C(=O)c1ccco1)c1nnc(-c2ccncc2)s1`, -7.4%.
In the case of `CCOC(=O)/C(C)=N/NC(=O)c1ccc([N+](=O)[O-])cc1` it was 16.8% (active); in that of `Cc1ccc(Nc2nc(-c3ccncc3)cs2)cc1`, -17.9%; in that of `CSc1ccc(S(=O)(=O)N2CCC(C(=O)Nc3ccccc3C(F)(F)F)CC2)cc1`, -14.7%.
With `COC(=O)c1ccc(NC(=S)NC(=O)c2c(-c3ccccc3)noc2C)cc1`, the activity change, less the hit threshold was -19.6%.
Consider `O=C(COc1ccc(C(=O)c2ccccc2)cc1)Nc1cccnc1`, for which the activity change, less the hit threshold was -35%.
As for `O=c1c(-c2cccc3ccccc23)[n+]([O-])c2ccccc2n1O`, the activity change, less the hit threshold was 5.6% (active).
On to `COc1ccc([N+](=O)[O-])cc1N(CC(=O)NCc1ccco1)S(C)(=O)=O`, for which the activity change, less the hit threshold is -12.1%.
As to `CCC1=C(OC(=O)N(CC)CC)N2C(=O)OC(=NCC3CC3)[C@]2(C)[C@H]2C1=CC[C@H]1C(=O)N(C)C(=O)[C@H]12`, the activity change, less the hit threshold was -15.9%.
In the case of `COc1ccc(-c2cc(C(=O)N3CCCC3)no2)cc1` it was -9%; in that of `O=C(/C=C/c1ccccc1)CC(=O)c1ccccc1O`, -15.2%.
For the compound `O=C(NC(=S)NCc1ccccc1)c1ccc(Br)o1`, the activity change, less the hit threshold is 70.4% (active).
The result for `Cc1ccc(-c2csc3nc[nH]c(=S)c23)cc1C` reads 2.5% (active); that for `CC12CN3CC(C)(CN(C1)C3c1ccc3c(c1)OCO3)C2=O` (stereo not given), -15.9%; that for `CCOC(=O)CC(=O)CSc1nc2c(C)c(C)ccc2cc1C`, -15.8%.
In the case of `CC(C)(C)c1ccc(Cn2nc(CC(=O)O)c3ccccc3c2=O)cc1` it was -4.4%; in that of `CCn1c(=S)[nH]c2sc3c(c2c1=O)CCCCC3`, 97.9% (active).
The result for `CCC1(C)CC2(CCCN(CCC(=O)c3ccccc3)C2)CCO1` (stereo not given) reads -25%.
Take `CN(C(=S)NC(=O)c1ccccc1)C1CCCCC1`: the activity change, less the hit threshold is 2% (active).
In the case of `C/C(=N\NC(=O)c1cc2ccccc2cc1O)c1cc2ccccc2o1` it was 82% (active).
Consider `S=c1nc[nH]c2c1sc1nc(-c3ccccc3)c3c(c12)CCCC3`, for which the activity change, less the hit threshold was -4.2%.
`COc1ccc(C(=O)O)cc1S(=O)(=O)Nc1cccc(C(F)(F)F)c1`: the activity change, less the hit threshold is -13.4%.
In the case of `C/C(=N\Nc1nc2ccccc2s1)c1ccc(Br)s1` it was -5.9%; in that of `Cc1ccc(C(=O)NC(=S)N(C)C2CCCCC2)cc1Br`, 2.9% (active).
On to `CC12CCC(C/C1=N\N=C1\NC(=O)/C(=C\c3ccc(Cl)cc3)S1)C2(C)C` (stereo not given), for which the activity change, less the hit threshold was 4.4% (active).
On to `O=C(NC(=S)Nc1cc(C(F)(F)F)ccc1Cl)c1ccccc1`, for which the activity change, less the hit threshold is -6.4%.
On to `CCn1ncc(Cl)c1C(=O)NC(=S)Nc1ccccc1Br`, for which the activity change, less the hit threshold was 29.9% (active).
The result for `Cc1ccccc1CC(=O)NC1CCN(Cc2ccccc2)CC1` reads -25.3%.
For `Cc1ccc(/C=C(\NC(=O)c2ccccc2)C(=O)N2CCCCC2)cc1`, the activity change, less the hit threshold is -24.3%.
The result for `Cc1noc(C)c1CSc1ncnc2sc3c(c12)CCCCC3` reads 14.8% (active); that for `CCOC(=O)C(=CNc1cc(C)ccn1)C(=O)OCC`, -11.3%.
The result for `CC(C)(C)c1ccc(/C=C/C(=O)N2CCCCC2)cc1` reads 5.1% (active); that for `COc1cc(CCC(=O)NNC(=O)c2ccc(C)cc2)cc(OC)c1OC`, -8.9%.
In the case of `O=C1C(c2ccccc2)C(c2ccccc2)NC(c2ccccc2)C1c1ccccc1` (stereo not given) it was -17.9%.
In the case of `COCCNC(=O)C(c1ccncc1)N(C(=O)Cn1nnc2ccccc21)c1ccc(OC)cc1` (stereo not given), the activity change, less the hit threshold is -20.7%.
In the case of `O=C(CCN1C(=O)/C(=C\C=C\c2ccccc2)SC1=S)Nc1cccc(C(=O)O)c1` it was -20.7%.
As for `COC(=O)c1sccc1NC(=S)N1CC(C)CC(C)C1` (stereo not given), the activity change, less the hit threshold is -25%.
In the case of `O=C(NC(=S)Nc1nc(-c2ccc([N+](=O)[O-])cc2)cs1)c1ccco1` it was 20.1% (active).
The result for `CC(C)(C)c1cc(-c2n[nH]c(=S)n2-c2ccccc2F)n[nH]1` reads 11.5% (active); that for `O=C(Nc1ccccc1)OCCCCCOC(=O)Nc1ccccc1`, -18.2%; that for `O=C(CN1C(=O)S/C(=C\c2cc(Cl)c(O)c(Cl)c2)C1=O)Nc1ccccc1`, -30.2%.
The result for `FC(F)(F)c1cnc2c(c1)[nH]c(=S)n2-c1ccc(Cl)cc1` reads -2.4%.
`COc1ccc(NC(=O)c2cc(S(=O)(=O)N3CCOCC3)ccc2N2CCOCC2)cc1`: the activity change, less the hit threshold is -16.6%.
In the case of `Cc1cccc(NC(=O)COc2coc(CN3CCN(c4ccccc4)CC3)cc2=O)c1` it was -22.1%; in that of `COc1ccc(-c2cnn(C3CCS(=O)(=O)C3)c2N)cc1` (stereo not given), -16.8%.
In the case of `O=C1CC(C(=O)N2CCOCC2)C2(CCCCC2)O1` (stereo not given) it was -22.9%.
In the case of `O=C(Nc1nc(-c2ccccc2)c(-c2ccccc2)o1)c1ccc(F)cc1` it was 9% (active).
Consider `CCOC(=O)c1sc(NC(=S)NC(=O)c2ccco2)nc1C`, for which the activity change, less the hit threshold is 4.8% (active).
In the case of `Cc1nn(C(=O)CNC(=O)c2ccccc2)c(C)c1C` it was 17.2% (active); in that of `COc1cc(Br)cc(C=Nc2cccc(C(F)(F)F)c2)c1O`, 5.7% (active); in that of `Cc1ccc(-n2c(C)cc(C(=O)CN3CCOCC3)c2C)cc1`, -12.8%.
In the case of `COc1ccc(C(=O)O/N=C(\N)c2ccccn2)cc1[N+](=O)[O-]` it was -10.2%; in that of `Cc1cc(-c2cccc(Br)c2)c(C#N)c(N)n1`, -13.8%; in that of `c1ccc(-c2ccnc3nc(N4CCN(c5ccccc5)CC4)nn23)cc1`, -26.3%.
The result for `C/C(=N\NC(=O)CSc1nc2ccccc2o1)c1ccc(O)cc1` reads -16.2%.
Consider `O=C(NC1CCCCC1)c1ccc(COCC(F)(F)F)o1`, for which the activity change, less the hit threshold was -5%.
The result for `COc1ccc(/C=C2\SC(c3ccc(C)cc3)=NC2=O)cc1OC` reads -17.7%; that for `COc1ccccc1NC(=O)C(=O)NNC(=O)COc1ccc2ccccc2c1`, 93.1% (active).
In the case of `O=C(NCC1CCS(=O)(=O)C1)Oc1ccccc1` (stereo not given) it was -12.4%; in that of `O=c1cc(-c2c(F)c(F)c(F)c(F)c2F)oc2ccccc12`, 12.2% (active); in that of `COC(=O)c1sc(NC(=S)NC(=O)c2ccccc2F)nc1C`, 11.7% (active).
The result for `O=c1cc(-c2ccccc2)nc2c(-c3ccccc3)c(C(F)(F)F)[nH]n12` reads 59.6% (active); that for `CCOc1ccccc1NC(=O)C(=O)CC(=O)c1cccc(OC)c1`, -8.6%.
